# TROY signal inh = TROY signaling inhibition; Q293 LMP1-TROYcd NF-kB luciferase reporter, 4 h; inhibition, % at 10 µM; 360,000 compounds, 0.98% hits; AID 1347056;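 active = compounds whose plate-normalised and pattern-corrected inhibition of the luciferase reporter signal at the single screening dose is 50% or more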
# Peg3 prom inh = Peg3 promoter activity inhibition; HeLa PEG-Prom luciferase reporter, luminescence, overnight; inhibition, % at 20 µM; 360,000 compounds, 1.7% hits; AID 588405;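 active = inhibition of at least 50% at 20 µM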
# HIF-2a inh = HIF-2a inhibition; inhibition, % at 18.8 µM; 786-0 RCC cells HIF-2a reporter, luciferase luminescence, overnight; AID 624352; 360,000 compounds, 0.72% hits;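 active = inhibition of the luminescence signal of 40% or more relative to plate controls, in a single-dose primary screen at 18.75 µM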
# MITF TRPM1 inh = reduces MITF-dependent TRPM1 promoter luciferase signal; 330,000 compounds, 0.83% hits; inhibition, % at 12.5 µM; SK-MEL-5 TRPM1 promoter luciferase, 24 h; AID 488899;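 active = mean inhibition across replicates of 60% or more, whatever share of single replicates reaches that level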
# LMP1 NFkB inh = reduces LMP1-driven NF-kappaB luciferase signal; LMP1-induced NF-kappaB luciferase reporter cells, luminescence; inhibition, % at 12.5 µM; 350,000 compounds, 0.69% hits; in the data active = inhibition above about 41%;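 also: 0% = neutral control wells and 100% = reference inhibitor control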
# TWEAK Fn14 block = TWEAK-Fn14 signaling inhibition | AID 1159606 | TWEAK-stimulated Fn14 reporter cells, luciferase luminescence, 8 h | 360,000 compounds, 2% hits | inhibition, % at 10 µM; in the data active = inhibition above about 50%
# * hit, by the source's call; x = no result shown; ! = not active in a repeat. This is a sample that favours compounds with a hit; in the whole collection about 4% have one here.
SMILES,TROY signal inh,Peg3 prom inh,HIF-2a inh,MITF TRPM1 inh,LMP1 NFkB inh,TWEAK Fn14 block
CCOC(=O)C(O)(c1ccc(NC(=S)NC(=O)c2ccc(Cl)cc2Cl)c(C)c1)C(F)(F)F (stereo not given),58*,27,11,26,8,72*
CCCCCCOc1ccc(CN2CCN(CC)CC2)cc1,60*,-183,-79,-65,13,66*
CC(=O)c1c(C)n(Cc2ccccc2)c2ccc(O)cc12,38,16,11,1,3,24
CC(C)N1C(=O)/C(=C/C=C/c2ccco2)C(=O)N(Cc2ccco2)C1=O,-3,32,53*,71*,-22,5
COc1cc(OC)c(OC)cc1/C=C1/C(=O)NC(=O)N(Cc2ccccc2)C1=O,-11,14,22,-4,2,12
COc1cccc(CNCCc2c[nH]c3ccccc23)c1,12,-13,11,-13,x,-4
C[n+]1c(-c2ccccc2)sc2ccccc21,-3,-7,5,19,3,-2
C[C@H]1CCCC(=O)CCC/C=C/c2cc(O)cc(O)c2C(=O)O1,15,18,21,7,16,42
COC12C(COC(N)=O)C3=C(C(=O)C(C)=C(N)C3=O)N1CC1C2N1C (stereo not given),-14,-21,10,34,63*,-3
CCCCn1c(C)c(C(=O)O)c2cc(OC)c3ccccc3c21,11,12,13,19,4,-4
CCOC(=O)Cn1cc([N+](=O)[O-])nc1[N+](=O)[O-],-2,-17,-7,65*,4,12
Cc1cc(C)n(-c2ccc(NN=C(C#N)C#N)cc2)n1,65*,-2,3,7,57*,84*
CCC1CN1P1(=O)OCC(C)([N+](=O)[O-])CO1 (stereo not given),-1,-36,3,7,-16,3
COc1cccc(C2CCN(CC(=O)Nc3cc(Cl)ccc3OC)CC2O)c1 (stereo not given),-12,9,10,4,5,-13
C[N+](C)(C)CC#CCOC(=O)Nc1cccc(Cl)c1,1,84*,-3,0,82*,6
CCOCCCN=Cc1c(O)n(Cc2ccccc2)c(=O)[nH]c1=O,3,4,7,18,1,6
COc1ccc(/C=C2/C(=O)N(Cc3ccco3)C(=O)N(C(C)C)C2=O)cc1,12,21,11,-2,4,-9
COc1cc(C=C2C(=O)NC(=O)NC2=O)ccc1OCc1ccc([N+](=O)[O-])cc1,-20,-248,-203,-67,-24,-2
Cc1ccc(N(C)C(=O)Oc2ccc(C(=O)c3ccc(Cl)cc3)cc2)cc1,x,14,-14,1,7,68*
CCn1c(O)c(N=Nc2cccc(S(=O)(=O)N3CCOCC3)c2)c(=O)n(CC)c1=S,6,10,-4,13,2,20
CN(C)c1ccc(/C=C/c2cc[n+](C)c3ccccc23)cc1,48,31,-11,82*,42*!,53*!
Cn1c(O)c(Cc2ccc(OCc3ccccc3)cc2)c(=O)n(C)c1=O,-21,-97,-166,-34,-8,-1
COc1cc(C(=O)N/N=C/C23CC[C@@H](O)CC2(O)CC[C@@H]2[C@@H]3CCC3(C)C(C4=CC(=O)OC4)CCC23O)ccc1O (stereo not given in full),-13,7,7,-16,-15,-11
CC(=O)OC1C(O)C(C)OC(OC2C(OC(=O)C3CCC4C(C3)OC3(CC(OC(=O)/C=C/c5ccccc5)C(C)CO3)C43CO3)OC(C)C(O)C2OC(C)=O)C1O (stereo not given),84*,93*,65*,87*,85*,101*
CC(NC(=O)N1CC1(C)C)c1ccccc1 (stereo not given),3,1,7,7,-11,10
SMILES,TROY signal inh,Peg3 prom inh,HIF-2a inh,MITF TRPM1 inh,LMP1 NFkB inh,TWEAK Fn14 block
COc1ccc(Br)cc1CN1CCN(C(=O)Cc2ccccc2)CC1,x,11,21,18,-8,82*
COc1ccc(-n2nnnc2C(CCc2ccccc2)N2CCC(n3c(=O)[nH]c4ccccc43)CC2)cc1 (stereo not given),72*,99*,-49,x,x,94*
COC(=O)C1=C(c2ccc(OC(F)(F)F)cc2)C[C@@H]2CC[C@H]1N2C(=O)NC1CCCCC1,7,12,15,7,-4,11
CC12CC[C@H]3[C@@H](CCC4(O)C[C@H](O)CCC34/C=N/NC(=O)c3ccccc3O)C1(O)CCC2C1=CC(=O)OC1 (stereo not given in full),-7,81*,10,6,-6,-25
CCN1CCN(Cc2ccc(OC(F)(F)F)cc2)CC1,10,8,6,0,-3,-9
Nc1cccc(SC2CC(=O)N(c3ccc(Cl)cc3C(=O)c3ccccc3)C2=O)c1 (stereo not given),41,23,12,x,7,54*
Cc1cc(C)c(S(=O)(=O)N2Cc3ccccc3-n3nncc3C2)c(C)c1,11,21,17,x,3,31
COc1ccc(C(c2nnnn2-c2ccc3c(c2)OCCO3)N2CCC(n3c(=O)[nH]c4ccccc43)CC2)cc1 (stereo not given),14,63*,-20,x,x,46
CC1=C(N2CC2)C(=O)C(CO)=C(N2CC2)C1=O,-3,100*,89*,106*,89*,29
COC(=O)N(c1ccccc1)P(=O)(Oc1ccccc1)Oc1ccccc1,-9,6,22,8,1,-1
CC12CC[C@H]3[C@@H](CCC4(O)C[C@H](O)CCC34/C=N/NC(=O)c3ccccc3F)C1(O)CCC2C1=CC(=O)OC1 (stereo not given in full),-13,28,-4,-15,2,95*
CCOC(=O)[C@]12Cc3cc(C)ccc3[C@H]1N(CCC(=O)OC)C(=O)c1cc(OC)ccc12,36,x,23,x,x,1
O=C(O)C(O)(c1ccc(Cl)cc1)C1(O)CCCC1 (stereo not given),5,2,5,x,-12,26
Cc1cccc(N=C2c3cc([N+](=O)[O-])ccc3-c3c2cc([N+](=O)[O-])cc3[N+](=O)[O-])c1,-10,86*,-14,42,17,-41
COc1cc(OC)c(OC)cc1/C=C1\C(=O)NC(=O)N(Cc2ccccc2)C1=O,55*,-4,17,2,-6,8
C[C@]12CCC3C(CC[C@H]4C[C@@H](O)CC[C@]34C)C1=CC[C@@H]2O (stereo not given in full),-10,9,3,x,-1,-22
N#CC(C#N)=NNc1ccc(-n2ccc(C(F)(F)F)n2)cc1,67*,21,-21,42,60*,91*
O=C1NC(=O)N(Cc2ccccc2)C(=O)/C1=C/C=C/c1ccco1,-3,13,38,88*,-32,15
O=c1[nH]c(=S)[nH]c(O)c1N=Nc1ccc(S(=O)(=O)N2CCc3ccccc32)cc1,1,26,19,64*,6,9
Cc1nn(Cc2ccc(Cl)cc2Cl)c(Cl)c1C(=O)Nc1ccc(OC(F)F)cc1,17,17,10,5,7,-4
CCn1c(O)c(N=Nc2ccc(S(=O)(=O)N3CCOCC3)cc2)c(=O)n(CC)c1=S,18,22,3,52,6,57*
c1ccc(C2(N3CCCCC3)CCCCC2)cc1,6,1,-3,-3,-3,-2
